In general, inhibition refers to the change of the read-out against control, counted positive when it falls.

These results are taken from PubChem BioAssay AID463215 (Sanford-Burnham Center for Chemical Genomics, 2010).

Hit rate of the full screen: of about 4,600 compounds, about 2,900 (63%) were called active. So high a share suggests a set chosen from earlier hits. A selection follows. Values without a mark were called inactive.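 The calls were made as follows: active = inhibition of yeast growth at or above a set limit in either of two replicates at 10 µM; inactive = the rest.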

The nature of the assay: growth inhibitors of wild-type TIM10 yeast, confirmation, counter-screen for tim10-1 synthetic lethality project, single concentration, luminescence, S. cerevisiae (AID 463215).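 Also: isogenic wild-type TIM10 control yeast grown in succinate dextrose medium; this counterscreen used the strain with wild-type TIM10; 0% = yeast with DMSO and 100% = medium wells lacking yeast.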 The following applies: S. cerevisiae tim10 strain growth, BacTiter-Glo luminescence, 24 h; at 10 µM; hits give high values.
Consider `Cc1ccc(-c2ccc(/C=C(\C#N)C(N)=S)o2)c([N+](=O)[O-])c1`, for which the inhibition is 54.1% (active).

With `Oc1ccc(/C=N/N(Cc2ccccc2)c2ccccc2)cc1`, the inhibition is 28.2%.

For the compound `O=c1[nH]cnc2c1c(-c1ccccc1)cn2-c1ccc(F)cc1`, the inhibition is -25.6%.

As to `CC(C)CC(=O)NC(=S)Nc1ccc(F)cc1F`, the inhibition is 15.1%. Consider `OC(CNCC1CCCO1)Cn1c2ccc(Br)cc2c2cc(Br)ccc21` (configuration not stated), for which the inhibition is 51.4% (active). With `CC(=O)Oc1ccc(N(C(C)=O)S(=O)(=O)c2ccc3ccccc3c2)cc1Br`, the inhibition was 40.5% (active). For the compound `c1ccc(C2=Nc3cccc4cccc(c34)N2)cc1`, the inhibition is -39.8%. For `Cc1nc(-c2ccc(Cl)cc2)sc1C(=O)CBr`, the inhibition is 52.6% (active).

Consider `COc1nc(NC2CCCCC2)nc(N2CCCCCC2)n1`, for which the inhibition is -15.7%. `CSCCC(NS(=O)(=O)/C=C/c1ccccc1)C(=O)N1CCC(C)CC1` (configuration not stated): the inhibition is 2.25%.

As for `O=C(CSc1cccc[n+]1[O-])c1ccc(-c2ccccc2)cc1`, the inhibition was 44.2% (active).

For `O=S(=O)(NC1CCCCC1)c1ccc(F)c2ccccc12`, the inhibition is 29.4%.

`O=c1nc2s/c(=C\c3ccco3)c(=O)n2nc1Cc1ccccc1`: the inhibition was 56.5% (active). To `CCc1ccc2c(c1)C1(NN=C(c3ccccc3)S1)C(=O)N2` (configuration not stated) belongs 43.3% (active); to `O=[N+]([O-])c1ccc2c(c1)Nc1nc3ccccc3nc1N2`, 83.8% (active).

Turning to `Cc1ccccc1-c1nc(C#N)c(NCc2ccco2)o1`, the inhibition is 11.5%. Regarding `CN(C)CCN(C(=O)C1=COCCO1)c1nc2ccc(Cl)cc2s1`, the inhibition is 69.3% (active). For `O=C(Nc1cccc(S(=O)(=O)N2CCCC2)c1)c1cncc(Br)c1`, the inhibition was -2.05%. To `N/C(=N\OC(=O)c1cc(-c2ccccc2)nc2ccccc12)c1ccncc1` belongs 64.8% (active); to `CCN(CC)CCN(C(=O)c1ccc(S(=O)(=O)N2CCOCC2)cc1)c1nc2cc3c(cc2s1)OCCO3`, 28.1%. Regarding `CC1CCC2CCCCC2N1C(=O)c1cc([N+](=O)[O-])cc([N+](=O)[O-])c1` (configuration not stated), the inhibition was 33% (active). For the compound `O=C(COC(=O)c1ccc([N+](=O)[O-])o1)NC12CC3CC(CC(C3)C1)C2`, the inhibition was 44.8% (active). Take `O=C(Nc1nnc(SCc2c(Cl)cccc2Cl)s1)C1CCCO1` (configuration not stated): the inhibition was 41% (active). The same measure for `Cc1ccc(-c2noc(CSc3nnc(-c4ccncc4)n3-c3ccc(F)cc3)n2)cc1`: 30.2% (active). To `CC[C@@H]1Cc2cc(O)ccc2C2=C1c1ccc(O)cc1C[C@H]2CC` belongs 66.3% (active). Turning to `COc1cc(/C=N/NC(=O)c2ccccc2)ccc1OS(=O)(=O)c1ccccc1`, the inhibition is 17.2%.

With `Oc1c(Cl)cc(Cl)c(Cl)c1Cc1c(O)c(Cl)cc(Cl)c1Cl`, the inhibition was 89.8% (active).
